# Reference: ChEMBL document CHEMBL5724796, “Tm Shift (DSF) assay results for EUbOPEN Chemogenomics Library” (2024)
# Non-standard residues stand in square brackets, D forms with d. Residues, ends and D or L forms follow the SMILES beside them. *: point of attachment. Benzoyl(4-tBu) = CC(C)(C)c1ccc(C(=O)*)cc1; Lys(Et2) = CCN(CC)CCCC[C@H](N)C(=O)O; Cbz = O=C(OCc1ccccc1)*; CH2F = FC*
# Experiments:
# Conditions in all cases: Compound concentration 20.0 uM
# [1] = target: Tyrosine-protein kinase ABL1 (Homo sapiens) (UniProt P00519)
# [2] = target: Bromodomain-containing protein 4 (Homo sapiens) (UniProt O60885)
# [3] = target: Cyclin-dependent kinase 2 (Homo sapiens) (UniProt P24941)
# [4] = target: Casein kinase I isoform delta (Homo sapiens) (UniProt P48730)
# [5] = target: Glycogen synthase kinase-3 beta (Homo sapiens) (UniProt P49841)
# [6] = target: Mitogen-activated protein kinase 1 (Homo sapiens) (UniProt P28482)
# [7] = target: T1, Aurora kinase A (Homo sapiens) (UniProt O14965)
# T1 sequence (whole entry): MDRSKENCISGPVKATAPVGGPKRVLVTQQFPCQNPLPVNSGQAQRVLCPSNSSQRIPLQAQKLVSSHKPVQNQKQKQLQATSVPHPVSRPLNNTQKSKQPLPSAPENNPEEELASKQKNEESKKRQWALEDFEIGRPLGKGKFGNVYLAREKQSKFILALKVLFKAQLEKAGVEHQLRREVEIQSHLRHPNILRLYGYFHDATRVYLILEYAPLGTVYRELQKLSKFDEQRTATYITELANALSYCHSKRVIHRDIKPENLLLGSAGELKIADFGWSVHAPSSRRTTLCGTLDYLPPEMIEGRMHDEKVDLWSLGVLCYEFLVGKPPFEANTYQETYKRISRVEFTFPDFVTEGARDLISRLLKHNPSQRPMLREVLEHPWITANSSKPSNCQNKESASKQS
# [8] = target: T2, Transcription intermediary factor 1-alpha (Homo sapiens) (UniProt O15164)
# T2 sequence (whole entry): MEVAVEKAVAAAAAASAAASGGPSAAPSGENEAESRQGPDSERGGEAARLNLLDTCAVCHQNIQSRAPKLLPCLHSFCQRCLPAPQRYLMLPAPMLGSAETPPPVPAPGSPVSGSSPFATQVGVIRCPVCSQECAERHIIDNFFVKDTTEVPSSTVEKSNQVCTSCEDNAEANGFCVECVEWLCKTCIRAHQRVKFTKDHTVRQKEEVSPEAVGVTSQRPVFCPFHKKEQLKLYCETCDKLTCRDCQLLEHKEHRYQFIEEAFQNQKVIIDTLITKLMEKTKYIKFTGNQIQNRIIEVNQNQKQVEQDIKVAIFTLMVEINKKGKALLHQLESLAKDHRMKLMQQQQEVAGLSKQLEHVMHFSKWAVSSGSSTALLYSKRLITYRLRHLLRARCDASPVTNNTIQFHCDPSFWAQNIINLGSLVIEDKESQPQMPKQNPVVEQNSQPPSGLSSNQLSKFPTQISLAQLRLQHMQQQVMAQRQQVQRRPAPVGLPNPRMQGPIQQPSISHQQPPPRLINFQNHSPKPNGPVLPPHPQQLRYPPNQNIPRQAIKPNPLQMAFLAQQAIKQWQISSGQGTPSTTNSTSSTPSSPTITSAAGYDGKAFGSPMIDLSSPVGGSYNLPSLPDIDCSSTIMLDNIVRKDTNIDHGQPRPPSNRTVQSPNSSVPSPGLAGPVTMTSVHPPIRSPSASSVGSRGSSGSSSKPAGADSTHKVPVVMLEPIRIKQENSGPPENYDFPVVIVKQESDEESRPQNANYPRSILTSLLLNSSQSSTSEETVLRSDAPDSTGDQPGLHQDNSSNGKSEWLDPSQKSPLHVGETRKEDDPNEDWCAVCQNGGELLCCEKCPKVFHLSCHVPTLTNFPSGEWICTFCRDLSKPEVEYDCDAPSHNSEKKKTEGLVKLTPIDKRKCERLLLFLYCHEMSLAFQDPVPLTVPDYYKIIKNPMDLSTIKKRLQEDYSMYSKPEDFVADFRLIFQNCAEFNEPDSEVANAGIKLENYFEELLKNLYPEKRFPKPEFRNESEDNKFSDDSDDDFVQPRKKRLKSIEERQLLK
# Tyrosine-protein kinase ABL1 (Homo sapiens), sequence (P00519 whole entry): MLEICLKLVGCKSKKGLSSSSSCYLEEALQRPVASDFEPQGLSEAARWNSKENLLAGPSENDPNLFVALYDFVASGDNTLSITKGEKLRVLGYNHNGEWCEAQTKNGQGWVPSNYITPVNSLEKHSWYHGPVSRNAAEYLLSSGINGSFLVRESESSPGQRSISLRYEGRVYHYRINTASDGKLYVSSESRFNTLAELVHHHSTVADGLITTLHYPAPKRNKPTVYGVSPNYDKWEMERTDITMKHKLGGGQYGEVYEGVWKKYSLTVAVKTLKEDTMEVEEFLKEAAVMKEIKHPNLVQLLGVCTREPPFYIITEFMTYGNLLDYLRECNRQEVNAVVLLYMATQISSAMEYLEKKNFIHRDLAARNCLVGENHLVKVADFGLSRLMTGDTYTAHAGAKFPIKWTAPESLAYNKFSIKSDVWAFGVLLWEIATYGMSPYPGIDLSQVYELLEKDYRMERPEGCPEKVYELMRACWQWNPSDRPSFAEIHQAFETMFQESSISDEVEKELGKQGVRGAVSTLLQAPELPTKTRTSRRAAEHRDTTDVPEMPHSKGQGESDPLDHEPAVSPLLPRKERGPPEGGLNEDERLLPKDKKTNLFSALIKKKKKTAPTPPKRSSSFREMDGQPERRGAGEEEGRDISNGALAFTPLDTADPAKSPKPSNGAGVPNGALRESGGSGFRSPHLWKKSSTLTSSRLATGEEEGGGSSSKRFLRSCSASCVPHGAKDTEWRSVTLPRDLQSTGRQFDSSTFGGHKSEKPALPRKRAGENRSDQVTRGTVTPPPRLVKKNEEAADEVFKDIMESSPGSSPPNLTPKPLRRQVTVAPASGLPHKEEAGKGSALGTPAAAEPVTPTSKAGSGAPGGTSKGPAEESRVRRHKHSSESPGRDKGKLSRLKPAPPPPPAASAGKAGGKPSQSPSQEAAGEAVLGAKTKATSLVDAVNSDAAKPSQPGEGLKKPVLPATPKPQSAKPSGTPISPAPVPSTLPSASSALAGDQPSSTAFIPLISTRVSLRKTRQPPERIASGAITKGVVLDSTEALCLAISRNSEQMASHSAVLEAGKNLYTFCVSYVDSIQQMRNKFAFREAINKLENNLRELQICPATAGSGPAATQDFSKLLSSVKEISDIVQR
# Glycogen synthase kinase-3 beta (Homo sapiens), sequence (P49841 whole entry, looked up): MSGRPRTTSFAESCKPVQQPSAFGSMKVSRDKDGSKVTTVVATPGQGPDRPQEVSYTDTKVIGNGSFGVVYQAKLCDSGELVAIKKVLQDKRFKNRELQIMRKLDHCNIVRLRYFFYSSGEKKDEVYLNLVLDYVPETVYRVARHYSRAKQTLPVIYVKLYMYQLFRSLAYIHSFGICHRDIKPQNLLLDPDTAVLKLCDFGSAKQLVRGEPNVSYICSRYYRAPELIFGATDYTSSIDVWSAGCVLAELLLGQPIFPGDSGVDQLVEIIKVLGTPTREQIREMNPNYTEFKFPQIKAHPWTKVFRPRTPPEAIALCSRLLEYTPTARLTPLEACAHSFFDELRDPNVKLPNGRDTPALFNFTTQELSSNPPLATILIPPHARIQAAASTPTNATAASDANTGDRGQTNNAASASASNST
# Casein kinase I isoform delta (Homo sapiens), sequence (P48730 whole entry, looked up, canonical isoform): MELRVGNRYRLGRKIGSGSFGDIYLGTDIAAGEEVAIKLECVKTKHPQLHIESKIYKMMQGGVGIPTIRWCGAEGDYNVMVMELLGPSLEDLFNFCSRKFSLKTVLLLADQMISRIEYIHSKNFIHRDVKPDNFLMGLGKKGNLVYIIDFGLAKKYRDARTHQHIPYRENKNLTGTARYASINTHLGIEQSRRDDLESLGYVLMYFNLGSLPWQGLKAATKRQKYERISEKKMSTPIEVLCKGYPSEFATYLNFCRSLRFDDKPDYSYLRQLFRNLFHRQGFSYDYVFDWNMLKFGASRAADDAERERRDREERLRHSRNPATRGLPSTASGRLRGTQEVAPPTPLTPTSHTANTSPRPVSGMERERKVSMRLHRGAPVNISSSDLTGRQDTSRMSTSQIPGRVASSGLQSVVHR
# Mitogen-activated protein kinase 1 (Homo sapiens), sequence (P28482 whole entry): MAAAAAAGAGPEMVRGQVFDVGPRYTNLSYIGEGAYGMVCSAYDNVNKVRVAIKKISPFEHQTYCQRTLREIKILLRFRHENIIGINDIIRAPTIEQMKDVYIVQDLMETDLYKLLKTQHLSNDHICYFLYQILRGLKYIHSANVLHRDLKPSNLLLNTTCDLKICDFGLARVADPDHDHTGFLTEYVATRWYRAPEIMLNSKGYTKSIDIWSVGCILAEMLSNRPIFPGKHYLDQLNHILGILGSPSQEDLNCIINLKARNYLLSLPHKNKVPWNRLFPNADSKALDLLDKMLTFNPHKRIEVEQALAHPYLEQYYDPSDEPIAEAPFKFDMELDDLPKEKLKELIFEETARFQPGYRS
smiles,measurement,setting,value
O=C(Nc1c(Cl)cncc1Cl)c1ccc(OC(F)F)c(OCC2CC2)c1,ΔTm,[1],0.75 °C
same,ΔTm,[2],-3.16 °C
same,ΔTm,[3],0.32 °C
same,ΔTm,[4],-0.3 °C
same,ΔTm,[5],0.27 °C
same,ΔTm,[6],0.36 °C
same,ΔTm,[7],-2.31 °C
same,ΔTm,[8],2.4 °C
CC(C)c1cc(C(=O)N2Cc3ccc(CN4CCN(C)CC4)cc3C2)c(O)cc1O,ΔTm,[1],1.01 °C
same,ΔTm,[2],-1.29 °C
same,ΔTm,[3],0.67 °C
same,ΔTm,[4],0.22 °C
same,ΔTm,[5],-0.43 °C
same,ΔTm,[6],-0.06 °C
same,ΔTm,[7],-0.12 °C
same,ΔTm,[8],-0.61 °C
COc1cc2c(NC3CCN(C)CC3)nc(N3CCCN(C)CC3)nc2cc1OCCCN(C)C,ΔTm,[1],0.04 °C
same,ΔTm,[2],-1.01 °C
same,ΔTm,[3],0.12 °C
same,ΔTm,[4],0.25 °C
same,ΔTm,[5],-0.54 °C
same,ΔTm,[6],0.4 °C
same,ΔTm,[7],-1.36 °C
same,ΔTm,[8],-0.25 °C
CS(=O)(=O)c1ccc(Oc2cc(F)cc(C#N)c2)c2c1C(O)C(F)C2 (stereo not drawn),ΔTm,[1],0.53 °C
same,ΔTm,[2],-2.49 °C
same,ΔTm,[3],0.01 °C
same,ΔTm,[4],-0.13 °C
same,ΔTm,[5],-0.04 °C
same,ΔTm,[6],0.54 °C
same,ΔTm,[7],-2.47 °C
same,ΔTm,[8],-0.39 °C
COC(=O)CC[C@H](NC(=O)[C@H](C)NC(=O)OCc1ccccc1)C(=O)N[C@H](C(=O)N[C@@H](CC(=O)OC)C(=O)CF)C(C)C (Cbz-AE(OMe)VD(OMe)-CH2F),ΔTm,[1],0.32 °C
same,ΔTm,[2],-1.14 °C
same,ΔTm,[3],-0.09 °C
same,ΔTm,[4],-0.04 °C
same,ΔTm,[5],-0.78 °C
same,ΔTm,[6],-0.86 °C
same,ΔTm,[7],-1.1 °C
same,ΔTm,[8],-1.06 °C
O=C(Nc1ccccc1C(=O)O)c1cc(S(=O)(=O)c2ccccc2)ccc1Cl,ΔTm,[1],0.57 °C
same,ΔTm,[2],-2.4 °C
same,ΔTm,[3],0.28 °C
same,ΔTm,[4],-0.33 °C
same,ΔTm,[5],0.26 °C
same,ΔTm,[6],0.08 °C
same,ΔTm,[7],-2.26 °C
same,ΔTm,[8],1.1 °C
CCN(CC)CCCC[C@H](NC(=O)[C@H](CC(C)C)NC(=O)[C@H](C)NC(=O)[C@H](Cc1ccccc1)NC(=O)c1ccc(C(C)(C)C)cc1)C(=O)N[C@@H](CO)C(=O)OC ({Benzoyl(4-tBu)}-FAL[Lys(Et2)]S-OMe),ΔTm,[1],0.51 °C
same,ΔTm,[2],-1.71 °C
same,ΔTm,[3],-0.26 °C
same,ΔTm,[4],0.5 °C
same,ΔTm,[5],-1.01 °C
same,ΔTm,[6],0.31 °C
same,ΔTm,[7],-1.22 °C
same,ΔTm,[8],-1.11 °C
CCCc1nc(C)c2c(C)nc3ccc(OC)nc3n12,ΔTm,[1],1.04 °C
same,ΔTm,[2],-3.02 °C
same,ΔTm,[3],-0.07 °C
same,ΔTm,[4],2.7 °C
same,ΔTm,[5],1.39 °C
same,ΔTm,[6],0.58 °C
same,ΔTm,[7],-1.87 °C
same,ΔTm,[8],0.69 °C
NC(=O)c1ccc(Oc2ccc(C(N)=O)cc2)cc1,ΔTm,[1],0.24 °C
same,ΔTm,[2],-0.98 °C
same,ΔTm,[3],-0.07 °C
same,ΔTm,[4],0.22 °C
same,ΔTm,[5],0.02 °C
same,ΔTm,[6],0.14 °C
same,ΔTm,[7],-1.15 °C
same,ΔTm,[8],-0.86 °C
CC(C)(C)OC(=O)NCCCCCN(CCc1ccccc1)C(=O)n1cc(-c2ccc(OC(F)(F)F)cc2)nn1,ΔTm,[1],-0.13 °C
same,ΔTm,[2],-3.63 °C
same,ΔTm,[3],0.01 °C
same,ΔTm,[4],-1.51 °C
same,ΔTm,[5],-2.3 °C
same,ΔTm,[6],0.71 °C
same,ΔTm,[7],-2.16 °C
same,ΔTm,[8],0.4 °C
O=C(Nc1cc(C(F)F)ns1)Nc1cc(F)ncc1CO,ΔTm,[1],0.52 °C
same,ΔTm,[2],-1.44 °C
same,ΔTm,[3],0.5 °C
same,ΔTm,[4],-0.49 °C
same,ΔTm,[5],1.08 °C
same,ΔTm,[6],0.14 °C
same,ΔTm,[7],-1.82 °C
same,ΔTm,[8],0.59 °C
CC1(NC(=O)COc2cccc(-c3nc4c(c(Nc5ccc(-c6cn[nH]c6)cc5)n3)CN(C3CCC3)CC4)c2)CC1,ΔTm,[1],0.81 °C
same,ΔTm,[2],-2.72 °C
same,ΔTm,[3],0.02 °C
same,ΔTm,[4],-0.75 °C
same,ΔTm,[5],-0.18 °C
same,ΔTm,[6],0.14 °C
same,ΔTm,[7],0.11 °C
same,ΔTm,[8],-0.35 °C
CC(C)C[C@@H](C=O)NC(=O)[C@@H](NS(=O)(=O)c1ccc(F)cc1)C(C)C,ΔTm,[1],-0.01 °C
same,ΔTm,[2],-1.83 °C
same,ΔTm,[3],-0.11 °C
same,ΔTm,[4],0.22 °C
same,ΔTm,[5],-0.13 °C
same,ΔTm,[6],0.01 °C
same,ΔTm,[7],-1.2 °C
same,ΔTm,[8],-1.15 °C
COCCOCCn1nc2c(c1C)-c1c(Cl)ccc3c1c(C)c(C(=O)O)n3CCCOc1cc(cc3c(F)c(Cl)ccc13)CCc1cc(nn1C)CSC2,ΔTm,[1],-1.69 °C
same,ΔTm,[2],-3.74 °C
same,ΔTm,[3],-3.85 °C
same,ΔTm,[4],-0.76 °C
same,ΔTm,[5],0 °C
same,ΔTm,[6],-1.31 °C
same,ΔTm,[7],0.82 °C
same,ΔTm,[8],-3.03 °C
COc1cc(C(=O)N2C[C@H](N)CC[C@@H]2C)cc2nc(-c3cc4cccnc4n3CC3CC3)n(C)c12,ΔTm,[1],0.14 °C
same,ΔTm,[2],0.61 °C
same,ΔTm,[3],0.15 °C
same,ΔTm,[4],-0.38 °C
same,ΔTm,[5],-1.31 °C
same,ΔTm,[6],-0.7 °C
same,ΔTm,[7],-1.15 °C
same,ΔTm,[8],0.53 °C
CC(C)N(CCCNC(=O)Nc1ccc(C(C)(C)C)cc1)C[C@H]1O[C@@H](n2ccc3c(N)ncnc32)[C@H](O)[C@@H]1O,ΔTm,[1],0.45 °C
same,ΔTm,[2],-1.62 °C
same,ΔTm,[3],0.52 °C
same,ΔTm,[4],0.47 °C
same,ΔTm,[5],-0.31 °C
same,ΔTm,[6],0.01 °C
same,ΔTm,[7],0.01 °C
same,ΔTm,[8],-1.18 °C
